Results: PubChem BioAssay (NCI)
This is part of a sample that, as a whole, favours compounds with a hit. Of some 83,000 tested, about 20% had one in any assay.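 Results are percent growth after 48 hours of single-concentration exposure. 100 means growth as in untreated cells, lower positive values show inhibition; negative values down to -100 show cell death.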 Activity calls are given as the source filed them. How the source made its calls: active means growth percent below 10; inactive means the rest.

The compounds below were run on MDA-MB-468 breast (assay: NCI-60 one-dose screen, 48 h (100 = growth as untreated, 0 = no growth, -100 = all killed)). Conditions: 10 µM unless noted.

Row | Structure (SMILES) | growth
1 | O=C1NC(=O)C(Cn2cnc3ccccc32)N1 (configuration not stated) | 99% (inactive)
2 | CC(C)CSc1oc(-c2ccccc2)nc1S(=O)(=O)c1ccccc1 | 89.4% (inactive)
3 | COc1cc2cc(NCc3ccc(OC(F)F)cc3)nc(C)c2cc1OC | 64.4% (inactive)
4 | CNS(=O)(=O)c1n[nH]nc1-c1cc(C(C)(C)C)c(O)c(C(C)(C)C)c1 | 92.2% (inactive)
5 | O=C1Nc2cc(-c3ccc(NS(=O)(=O)c4ccccc4)cc3)ccc2/C1=C/c1ccc[nH]1 | -7.8% (active)
6 | CCOC(=O)C(CC(c1ccccc1)N1CCCCC1)[N+](=O)[O-] (configuration not stated) | 49.7% (inactive)
7 | CCN(CC)CCCNCc1cc(-c2ccccc2)nc2cc(Cl)ccc12 | -25.7% (active)
8 | C=C1C(=O)O[C@H]2[C@H]1CC/C(COC(=O)C(C)c1ccc(CC(C)C)cc1)=C\CC[C@@]1(C)O[C@@H]21 (some centres not stated) | 6.36% (active)
9 | O=C1/C(=C/c2ccccc2)CN(CCC(=O)N2C/C(=C\c3ccccc3)C(=O)/C(=C/c3ccccc3)C2)C/C1=C\c1ccccc1 | 66.9% (inactive)
10 | CC1=C2[C@@H](CC1)[C@]1(C)O[C@@](C(C)C)(C[C@H]1OC(=O)[C@H](C)O)[C@H]2OC(=O)/C=C/c1ccccc1 | 86.9% (inactive)
11 | O=c1[nH]c(CN2CCN(c3ccccc3)CC2)nc2c(Br)cc(Br)cc12 | 114% (inactive)
12 | O=C(CSc1nccc(Nc2ccc(S(=O)(=O)Nc3nccs3)cc2)n1)c1ccc(C(F)(F)F)cc1 | 97% (inactive)
13 | CC1=C(SCC(=O)OCCCCCC(C)C)C(=O)c2ccccc2C1=O | 65.5% (inactive)
14 | CCO/C=N/C1=C(C#N)C(c2ccc(OC)cc2)c2sc3c(CC)cccc3c2O1 (configuration not stated) | -21.1% (active)
15 | Cc1cc(=O)n(C(=S)Nc2ccc(Cl)cc2)c2cc(O)ccc12 | 98.7% (inactive)
16 | COc1ccc(OC)c([N+](=O)[O-])c1C=O | 81.9% (inactive)
17 | COc1cc(-c2nn(-c3cccc(NC(=O)CCNc4ccc(N5CCOCC5)cc4)c3)cc2-c2ccncc2)ccc1Cl | 30.7% (inactive)
18 | Cc1ccc(C2C3CC4CCCCC4N3[C@@]3(C(=O)Nc4cc(Cl)ccc43)C2C(=O)c2nc3ccccc3[nH]2)cc1 (some centres not stated) | -10.9% (active)
19 | N#Cc1c(-c2ccc(Cl)cc2)nc2c(c(-c3ccccc3)nn2-c2ccccc2)c1-c1ccc(O)cc1 | 31.2% (inactive)
20 | Cn1c(N)c(N=O)c(=O)[nH]c1=O | 115% (inactive)
21 | CCc1c2c(nc3ccc(OC(=O)OCc4ccc(B5OC(C)(C)C(C)(C)O5)cc4)cc13)-c1cc3c(c(=O)n1C2)COC(=O)[C@]3(O)CC | -33.6% (active)
22 | O=C(CSc1nc2ccccc2c(=O)n1-c1ccccc1)N/N=C/c1ccc(Oc2ccc(Br)cc2)cc1 | 65.1% (inactive)
23 | COc1ccc(CN2c3ccccc3Sc3ccccc32)cc1F | -0.673% (active)
24 | Cc1ccc(-c2nnc(SCc3ccc(O)c4ncccc34)o2)cc1 | 14.4% (inactive)
25 | CC(=O)Nc1sc2c(c1-c1nc3ccccc3s1)CNC2 | -3.09% (active)
26 | Clc1ccc2c(N/N=C/c3c[nH]c4ccccc34)ccnc2c1 | -75.9% (active)
27 | c1ccc(-c2n(Cc3ccc4ccccc4c3)cc[n+]2Cc2ccc3ccccc3c2)cc1 | -65.5% (active)
